{
  "source": "PubChem BioAssay AID1851",
  "about": "(National Center for Advancing Translational Sciences (NCATS), 2009)",
  "note": "Among all 16,000 compounds or so, about 5,800 (36%) were called active. About 23% were inconclusive and are not listed. Calls follow the shape of the dose curve; as a rule, active = well fitted curve in the direction sought with a large enough effect; inconclusive = small, poorly fitted or top-dose-only effect, or effect the other way; inactive = no such curve, though single readings can be large or run the other way. Some of the results follow. % is scaled to controls: 0 for no effect and ±100 for the full control effect.",
  "data": [
    {"biological_target": "Cytochrome P450 2C19 (Homo sapiens) (UniProt P33261)", "sequence (P33261 whole entry, looked up)": "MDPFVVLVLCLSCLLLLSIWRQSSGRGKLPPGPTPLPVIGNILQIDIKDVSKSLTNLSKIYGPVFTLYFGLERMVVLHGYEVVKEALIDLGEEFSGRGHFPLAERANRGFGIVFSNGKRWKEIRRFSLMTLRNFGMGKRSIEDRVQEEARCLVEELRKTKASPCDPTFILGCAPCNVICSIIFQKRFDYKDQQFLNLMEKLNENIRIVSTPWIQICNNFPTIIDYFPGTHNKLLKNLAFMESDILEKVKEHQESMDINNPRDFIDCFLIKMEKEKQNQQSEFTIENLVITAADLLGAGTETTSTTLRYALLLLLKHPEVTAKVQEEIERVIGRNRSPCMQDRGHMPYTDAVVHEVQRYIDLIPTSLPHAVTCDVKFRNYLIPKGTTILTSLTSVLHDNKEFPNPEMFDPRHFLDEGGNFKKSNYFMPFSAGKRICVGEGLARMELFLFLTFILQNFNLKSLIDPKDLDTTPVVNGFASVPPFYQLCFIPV", "experiment": "Cytochrome panel assay with activity outcomes", "conditions": "recombinant CYP, pro-luciferin dealkylation, luminescence, p450-cyp2c19; series mostly up to 57.1 µM", "values": [
      {"smiles": "CCOc1ccc(-c2nnn(CC(=O)Nc3cc(OC)ccc3OC)n2)cc1OCC", "AC50": "5.62 µM (active)"},
      {"smiles": "CC(=O)NCCNc1nc(-c2ccc(C(=O)N(C)C)cc2)nc2ccccc12", "AC50": "inactive"},
      {"smiles": "Cc1ccc(S(=O)(=O)N(CC(=O)N2CCN(c3ccc(F)cc3)CC2)C2CCCCC2)cc1", "AC50": "2.82 µM (active)"},
      {"smiles": "CCOCC(=O)Nc1c(C(=O)Nc2ccccc2OC)oc2ccccc12", "AC50": "inactive"},
      {"smiles": "CCOC(=O)c1cccc(NC(=O)COc2ccc([N+](=O)[O-])cc2)c1", "AC50": "3.55 µM (active)"},
      {"smiles": "Cc1ccc(S(=O)(=O)N[C@H](C(=O)O)C(C)C)cc1", "activity, negative = inhibition": "4% [at 11.4 µM] (inactive)"},
      {"smiles": "Cc1ccc(CNC(=O)C2CCCN2C(=O)NCc2ccccc2)cc1", "note": "(stereo unspecified)", "AC50": "10 µM (active)"},
      {"smiles": "Clc1ccc(-n2nnnc2CN2CCOCC2)cc1", "AC50": "11.2 µM (active)"},
      {"smiles": "Cc1c(Br)c([N+](=O)[O-])nn1C(C)C(=O)Nc1nccs1", "note": "(stereo unspecified)", "AC50": "10 µM (active)"},
      {"smiles": "COC(=O)[C@@H]1C[C@H]1[C@@H](NC(=O)c1cnccn1)c1ccccc1", "AC50": "inactive"},
      {"smiles": "NC(N)=NC(N)=Nc1c(F)c(F)c(F)c(F)c1F", "activity, negative = inhibition": "-5.72% [at 11.4 µM] (inactive)"},
      {"smiles": "CC(=O)OCCNC(=O)c1cccnc1", "AC50": "inactive"},
      {"smiles": "O=C(NCCOC12CC3CC(CC(C3)C1)C2)c1cccc(Br)c1", "AC50": "0.891 µM (active)"},
      {"smiles": "O=C(NC(N1CCCC1)C(Cl)(Cl)Cl)c1ccccc1", "note": "(stereo unspecified)", "AC50": "7.94 µM (active)"},
      {"smiles": "COCCCNC(=O)C1C2C=CC3(CN(Cc4ccc(C)cc4)C(=O)C13)O2", "note": "(stereo unspecified)", "AC50": "inactive"},
      {"smiles": "O=C1CC[C@](CCc2nc3ccccc3[nH]2)(c2ccccc2)C(=O)N1", "activity, negative = inhibition": "-21.5% [at 11.4 µM] (inactive)"},
      {"smiles": "COC(=O)C/C=C\\[C@@H](C)[C@@H](/C=N\\OC[C@@H]1O[C@H](c2ccccc2)C=C[C@@H]1Oc1ccc(OC)cc1)OC", "AC50": "1.58 µM (active)"},
      {"smiles": "CCCn1nnnc1NC(=O)COc1ccc(Cl)cc1C", "AC50": "7.94 µM (active)"},
      {"smiles": "N#Cc1ccccc1-c1cncnc1NCc1cccnc1", "AC50": "inactive"},
      {"smiles": "c1ccc(CSc2nnc(-c3sccc3-n3cccc3)o2)cc1", "AC50": "2 µM (active)"},
      {"smiles": "O=C(CSc1nc(-c2ccccc2)cs1)N1CCc2ccccc21", "AC50": "2 µM (active)"},
      {"smiles": "CCC/C=C(\\CCC)C(NC(=O)c1ccc(-c2ccccc2)cc1)c1ccc(C(=O)OC)cc1", "note": "(stereo unspecified)", "AC50": "inactive"},
      {"smiles": "COc1cc(NC(=S)NC(=O)c2c(OC)cccc2OC)ccc1NC(=O)c1cccs1", "AC50": "2 µM (active)"},
      {"smiles": "O=C(CCNc1cccc(Cl)c1)c1cccs1", "AC50": "3.98 µM (active)"},
      {"smiles": "COc1cccc(/C=N/NC(=O)CO/N=C(\\C)c2cccs2)c1OC", "AC50": "12.6 µM (active)"},
      {"smiles": "COc1ccccc1-c1cc(Nc2ccc(F)cc2)ncn1", "AC50": "7.94 µM (active)"},
      {"smiles": "COc1ccc(C)cc1NC(=O)c1cc2cc3ccc(C)cc3nc2o1", "AC50": "inactive"},
      {"smiles": "Cc1ccc(C(=O)O)cc1N1C(=O)c2cccc3cc(Br)cc(c23)C1=O", "AC50": "14.1 µM (active)"},
      {"smiles": "CC(C)NNC(=O)c1ccncc1", "AC50": "inactive"},
      {"smiles": "C=CCNC(=O)c1ccc(Cn2c(=S)[nH]c3cc4c(cc3c2=O)OCO4)cc1", "AC50": "inactive"},
      {"smiles": "Cn1ncc([N+](=O)[O-])c1C(=O)N1CCOCC1", "AC50": "inactive"},
      {"smiles": "CCCNC(=O)OC[C@@H]1O[C@H](CCON=C(C)C)C=C[C@@H]1Oc1ccc(OC)cc1", "activity, negative = inhibition": "-39.5% [at 11.4 µM] (inactive)"},
      {"smiles": "CC(C)(C)c1[nH]nc2c1C(c1ccc(OC(=O)c3ccco3)cc1)C(C#N)=C(N)O2", "note": "(stereo unspecified)", "AC50": "inactive"},
      {"smiles": "CCCC(=O)Nc1ccc(C(=O)NNC(=S)NC(=O)c2cccs2)cc1", "AC50": "inactive"},
      {"smiles": "C[N+]1(C)CCc2cc(O)c(O)cc2[C@H]1Cc1ccc(O)c(O)c1", "activity, negative = inhibition": "26.9% [at 11.4 µM] (inactive)"},
      {"smiles": "C=C[C@H](N)CCC(=O)O", "AC50": "inactive"},
      {"smiles": "CCc1cccc2c(C=C(C#N)C#N)cn(CC(=O)N3CCCCC3)c12", "AC50": "inactive"},
      {"smiles": "Cn1c(CNS(=O)(=O)c2ccc(Cl)cc2)n[nH]c1=S", "AC50": "inactive"},
      {"smiles": "C/C(=N/NC(=O)Cc1cccn1C)c1ccccc1", "AC50": "10 µM (active)"},
      {"smiles": "N#Cc1cccc(NC(=O)N2CC3(CCN(C(=O)c4cnccn4)CC3)C2)c1", "AC50": "inactive"},
      {"smiles": "COc1ccccc1CCn1c(=O)c(CCc2ccccc2)nc2cncnc21", "AC50": "3.16 µM (active)"},
      {"smiles": "COc1ccccc1NC(=O)CN1CCC(C(=O)c2ccc(F)cc2)CC1", "AC50": "5.01 µM (active)"},
      {"smiles": "CC(C)=CCc1c(C)nc2ccccc2c1C(=O)O", "AC50": "inactive"},
      {"smiles": "CN1[C@@H]2CC[C@H]1CC(OC(c1ccccc1)c1ccccc1)C2", "note": "(stereo partly specified)", "AC50": "inactive"},
      {"smiles": "Cc1ccc(N2C(=O)c3n[nH]c(C)c3C2c2ccccn2)cc1", "note": "(stereo unspecified)", "AC50": "inactive"},
      {"smiles": "CCn1c(SCC(=O)Nc2sc3c(c2C(N)=O)CCC(C)C3)nnc1-c1ccco1", "note": "(stereo unspecified)", "AC50": "7.08 µM (active)"},
      {"smiles": "COc1cccc(-c2ccc3ncnc(NCc4cccnc4)c3c2)c1", "AC50": "0.0126 µM (active)"},
      {"smiles": "CN(C)c1ccc(-c2nc(NC3CCNCC3)c3ccccc3n2)cc1", "AC50": "inactive"},
      {"smiles": "CCCn1cnc2c1c(=O)n(CCCCC(C)=O)c(=O)n2C", "AC50": "inactive"},
      {"smiles": "CCOC(=O)CC(NC(=O)c1ccco1)c1ccc(OC)cc1", "note": "(stereo unspecified)", "AC50": "14.1 µM (active)"},
      {"smiles": "CC(C)CO/N=C1/C[C@@H](O)[C@@H](O)[C@@H]2[C@@H]3C(=O)N([C@@H](C)c4ccccc4)C(=O)[C@H]3CC[C@H]12", "activity, negative = inhibition": "-12.9% [at 11.4 µM] (inactive)"},
      {"smiles": "CCSc1nnc(NC(=O)C(C(F)(F)F)C(F)(F)F)s1", "AC50": "20 µM (active)"},
      {"smiles": "COc1ccccc1-c1cc(C(=O)Nc2cc(C)n(Cc3ccc(Cl)cc3)n2)no1", "AC50": "2.51 µM (active)"},
      {"smiles": "Cc1nc2cnc(N3CCOCC3)nc2n(C)c1=O", "AC50": "inactive"},
      {"smiles": "Cc1ccccc1OCCNC(=O)c1ccccc1Sc1ccccc1C#N", "AC50": "8.91 µM (active)"},
      {"smiles": "COc1cccc(-c2cc(=O)c3ccccc3o2)c1N", "AC50": "6.31 µM (active)"},
      {"smiles": "C[C@H]1[C@@H](O)[C@@H](C)\\C=C/C=C\\C=C/C=C\\C=C/C=C\\C=C/[C@@H](O[C@H]2O[C@@H](C)[C@@H](O)[C@@H](N)[C@@H]2O)C[C@@H]2O[C@](O)(C[C@@H](O)C[C@@H](O)[C@@H](O)CC[C@@H](O)C[C@@H](O)CC(=O)O[C@H]1C)C[C@@H](O)[C@H]2C(=O)O", "note": "(stereo in doubt)", "activity, negative = inhibition": "96.2% [at 25.6 µM] (inactive)"},
      {"smiles": "Cc1ccnc(NCn2nnc3ccccc32)c1", "AC50": "15.8 µM (active)"},
      {"smiles": "COc1ccc(-n2c(=O)c(-c3cccs3)nc3cnc(N4CCNCC4)nc32)cc1", "AC50": "inactive"},
      {"smiles": "CS(=O)(=O)N1CCC[C@@]2(CCN(c3ccccc3)C2)C1", "AC50": "3.16 µM (active)"},
      {"smiles": "NS(=O)(=O)c1cc2c(cc1Cl)N[C@@H](CC1CCCC1)NS2(=O)=O", "AC50": "inactive"}
    ]}
  ]
}
